Source: PubChem BioAssay
Pf growth 48h = Primary qHTS for delayed death inhibitors of the malarial parasite plastid, 48 hour incubation; P. falciparum luciferase growth in erythrocytes, 48 h; AID 504832, 2011; 5.9% of 310,000 active; Potency, µM (top dose mostly 28.7 µM), for the others: at the highest dose activity change, negative = inhibition, usual class: inhibitors; further: potency means the concentration at half of the fitted maximal effect; on the % scale 0 is the no-effect control and ±100 the full control effect
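In quantitative HTS format, infected erythrocytes bearing luciferase-reporter parasites were treated for a single generation at 37 C. Luminescence after adding detection reagent served as the growth measure.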
Shiga toxin inh = A qHTS for Small Molecule Inhibitors of Shiga Toxin. 9.2% of 290,000 active. inhibition, % at 38.7 µM. AID 2315, 2010. Vero cells, Shiga toxin protein synthesis inhibition reporter; in the data active means inhibition mostly above about 28%, no sharp cut-off; inactive means mostly below about 43%; further: 0% is about no effect
Cycloheximide cs = Cycloheximide Counterscreen for Small Molecule Inhibitors of Shiga Toxin; 12% of 300,000 active; max response, %; cell reporter, cycloheximide protein synthesis inhibition counterscreen; in the data active means max response mostly above about 13%, no sharp cut-off; inactive means mostly below about 14%; further: read at 38.3 µM for the half of the compounds with a filed dose; 0% is about no effect
Pf growth 96h = Primary qHTS for delayed death inhibitors of the malarial parasite plastid, 96 hour incubation; P. falciparum luciferase reporter growth, 96 h; Potency, µM (highest dose often 28.7 µM), inactives show at the top dose activity change, negative = inhibition, hits mostly inhibitors; 6.9% of 320,000 active; further: potency means the concentration at half of the fitted maximal effect; on the % scale 0 is the no-effect control and ±100 the full control effect
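Readout is luminescence from an integrated firefly luciferase in P. falciparum. Red cells, 2% hematocrit and 0.05% parasitemia final, were cultured with compound through two parasite generations (96 hours) at 37 C, 5% CO2.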
HCMV antiviral = qHTS Assay for inhibitors of the human cytomegalovirus (HCMV); 4.5% of 410,000 active; HFF cells, HCMV-luciferase reporter, 72 h; stronger effect = lower value; activity change, negative = inhibition, % at 57.5 µM; in the data active means activity change below about -60%; inconclusive means no clear call, values can overlap the other calls; inactive means above about -39%; further: on the % scale 0 is the no-effect control and ±100 the full control effect
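Two-dose cell screen: HFF monolayers treated with compounds and infected with luciferase-expressing HCMV at 1 PFU/cell, 72 h at 37C, then lysed for luciferase measurement.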
An asterisk follows results filed as active; ? = inconclusive; . = no result given; + = active, no number. In the library only some 20% were active in any assay of this set; here they are far more common. Unless noted, the call rests on the fitted dose curve; in most records, active means well fitted inhibition curve with a large enough effect; inconclusive means small, poorly fitted or top-dose-only effect, or another doubt; inactive means no such curve, though single readings can be large or run the other way.

SMILES	Pf growth 48h	Shiga toxin inh	Cycloheximide cs	Pf growth 96h	HCMV antiviral
Clc1ccc(C2[C@H]3CN(Cc4ccc(-c5ccccc5)cc4)[C@H](c4ccccc4)C34CC2(c2ccccc2)C4)cn1 (stereo not given in full)	?	14.3	-0.4	-24.1%	-17.2
Cc1cc(C)c(S(=O)(=O)N2CCc3ccccc32)c(C)c1	?	5.4	-1.4	32.8%	-24.5
CCCCc1nnc(NC(=O)CSc2nc(=O)cc(N)n2-c2cccc(C)c2)s1	.	25.7	0.8	22.6%	-25.8
NCCOc1ccc(C23CC4CC(CC(C4)C2)C3)cc1	52.3%	-19.5	-13.2	148.5%	-85.0*
COc1cccc(C(O)c2nc(-c3cccc4cccnc34)cs2)c1 (stereo not given)	.	.	.	.	61.8
Cc1cc(-c2csc(NC(=O)c3ccc(S(=O)(=O)N(C)C)cc3)n2)c(C)n1-c1ccccc1	?	8.6	-2.8	10.4µM*	-24.8
CCCc1nc(Nc2nc3ccccc3o2)nc(C)c1C(=O)OCC	125.8%	128.9*	61.1*	.	83.0
Cc1cccc(CSC2=NN3CCCC(=O)N=C3S2)c1	65.2%	56.4*	43.0*	-16.2%	15.8
O=C1c2ccccc2C(=O)N1CCN1CCc2ccccc21	32.0%	93.9*	37.2*	95.8%	-2.9
O=C(Nc1ccc(F)cc1)c1csc(Cc2ccccc2)n1	137.5%	104.2*	54.5*	337.0%	37.1
O=C(CCN1C(=O)/C(=C\c2cccs2)SC1=S)NC1=NCCS1	13.1%	-5.4	-5.2	29.5%	-30.9
CCCCOc1ccc(C(=O)N2CCCCCC2)cc1	41.8%	+	27.5*	11.6%	30.0
O=C(c1cc2ccccc2o1)N1CCN(S(=O)(=O)c2ccc(F)c(F)c2F)CC1	8.28µM*	.	.	10.4µM*	-34.6
OC1CCN(c2c3c(nc4cc(-c5ccc(Cl)cc5)nn24)CCC3)CC1	-19.7%	13.0	1.2	48.6%	-10.1
Cc1ccc2oc(=O)c3cc(C(=O)N4CCN(c5ccccc5F)CC4)sc3c2c1	.	.	.	.	-1.1
c1cn2c(Nc3ccc4c(c3)OCCO4)c(-c3ccc(N4CCOCC4)cc3)nc2cn1	?	52.7*	24.0*	?	124.5
C=C1C(=O)O[C@H]2C[C@H]1[C@@H](OC(C)=O)C/C(C)=C/CC/C(C)=C\CC[C@]2(C)O	.	.	.	.	-102.6*
Cc1cccc(OCCC(=O)Nc2ccc(F)c(Cl)c2)c1	27.2%	-5.1	6.7	31.6%	?
Cc1ccc(NC(=O)C2CCCN(S(=O)(=O)c3ccc4c(c3)CCCC(=O)N4)C2)cc1Cl (stereo not given)	.	.	.	.	-34.8
CCOc1ccc(C(=S)N2CCCC2)cc1OC	-2.5%	-5.2	-5.5	-17.3%	-8.3
Cc1cc2nc(-c3ccc(OCc4ccccc4Cl)cc3)cc(C(F)(F)F)n2n1	.	.	.	.	5.4
C#CCN1C(=O)CC[C@@H](S(=O)(=O)c2ccccc2)[C@@H]1c1ccccc1	.	.	.	.	0.9
Cc1cccc(N(CC(=O)NCc2ccccc2)C(=O)CCC(=O)Nc2nccs2)c1	-5.3%	-4.2	-5.1	1.0%	11.5
COc1ccccc1CNC(=S)Nc1ccc(F)cc1	-9.2%	.	4.6	?	-24.6
CN1C(=O)N(C)C(=O)C2(Cc3ccccc3N3CCOCC32)C1=O (stereo not given)	8.2%	4.5	1.0	27.3%	29.4
SMILES	Pf growth 48h	Shiga toxin inh	Cycloheximide cs	Pf growth 96h	HCMV antiviral
Cc1ccccc1N1C(=O)CC(N2CCN(C(=O)c3ccco3)CC2)C1=O (stereo not given)	8.7%	-8.9	7.8	-15.9%	24.0
CS(=O)(=O)Nc1ccccc1C(=O)Nc1ccc2c(c1)OCCO2	32.9%	46.3	15.2*	52.5%	28.0
CCCC[C@H]1C2=C3[C@@H](CC(C(=O)OC)=C[C@@H](C(=O)OC)[C@H]3C(C)(C)C2=O)n2c(=O)n(C)c(=O)n21	.	4.8	-2.1	.	.
NC(=O)c1ccc(-n2nc(C(F)(F)F)c3c2CCCC3)cc1	27.4%	29.0	19.0*	-97.3%	?
CCOC(=O)c1cccc(NS(=O)(=O)c2cc(Br)cc3c2N(C(=O)C2CC2)CC3)c1	.	.	.	.	-26.0
COc1cccc(OC)c1Cn1nnc2c(=O)[nH]c(C3CCN(C(=O)c4ccccc4)CC3)nc21	.	.	.	.	-20.9
CC(C)Cc1ccc(C(C)C(=O)Nc2ccccc2O)cc1 (stereo not given)	?	9.6	-2.5	-29.6%	-82.0*
CC1CCN(CCCOc2ccc(Cl)cc2Br)CC1	-15.1%	73.5*	25.6*	?	-6.6
COCc1cc(CN2CCN(C)CC2)c(O)c2ncccc12	.	-7.4	-3.5	8.28µM*	?
Cc1ccccc1CNC(=O)Cc1cccs1	187.1%	49.6*	43.7*	3.9%	-0.4
N#Cc1ccc(C23CC4(C2)[C@H](CN(P(=O)(c2ccccc2)c2ccccc2)[C@@H]4c2ccccc2)C3c2ccc(Cl)nc2)cc1 (stereo not given in full)	4.65µM*	12.1	0.6	4.15µM*	.
Cc1cc(C)nc(N(C#N)CC(=O)c2ccccc2)n1	-0.5%	47.6*	36.8*	.	-24.5
Oc1c(Br)cc(Br)c2cccnc12	?	.	.	9.53µM*	19.6
O=C(NC1CCCCC1)c1ccc(-c2ccccc2F)o1	.	.	.	.	163.9
Cc1cc(C=O)c(C)n1C1CCCCC1	.	-2.1	6.3	-9.2%	-28.2
COCCCn1cc(CN2CC(N3CCN(C)CC3)CS2(=O)=O)nn1 (stereo not given)	.	.	.	.	-30.3
CCOC(=O)C1(C)CCN1C(=O)c1ccccc1 (stereo not given)	.	.	.	.	-0.3
O=C(OCC(=O)N1CCc2ccccc21)c1ccccn1	30.8%	51.5	31.7*	?	-27.3
CCOc1ccc(C(C)(C)COCc2cccc(Oc3ccccc3)c2)cc1	.	.	.	.	-8.2
O=C(Nc1cccc(S(=O)(=O)NC2=NCCC2)c1)c1ccc(C(F)(F)F)cc1	.	.	.	.	-60.2*
Cc1cc(F)ccc1NC(=O)Cn1c(C)csc1=O	?	.	.	-13.7%	25.7
Cc1nn(S(=O)(=O)c2cccs2)c(C)c1Sc1ccc([N+](=O)[O-])cc1	?	-4.9	12.1	?	-83.9*
CN1/C(=C\C(=O)Nc2ccc(F)cc2)C(C)(C)c2ccccc21	5.22µM*	33.4	0.7	?	-3.8
COc1cccc(/C=C2\Oc3ccc(O)cc3C2=O)c1O	5.22µM*	-6.4	-5.2	-9.5%	-29.5
Cc1ccc(S(=O)(=O)Nc2ccccc2CNc2ncc(Br)cc2Br)cc1	?	13.5	-2.5	?	-18.8
CC(C)(C)c1ccc(OCC(=O)NNC(=S)NC(=O)c2ccco2)c(Br)c1	?	-8.3	-2.1	0.0%	2.0
O=C1CCCN2N=C(SCC(=O)Nc3cccc(Cl)c3)SC2=N1	?	-4.6	2.1	82.3%	-81.2*
O=C(CCCN1C(=O)/C(=C/c2cccs2)SC1=S)NNC(=O)c1cccnc1	?	6.7	8.8	14.7µM*	?
